# An excerpt weighted towards active compounds, which were near 12% of everything screened.
# PLK1 PBD inh = blocks phosphopeptide binding to human PLK1 polo-box domain. Plk1 PBD binding of FITC phosphopeptide, fluorescence polarization. Potency, µM, inactives show max response, negative = inhibition, most hits filed as inhibitors. 360,000 tested, 2.8% active. P53350. AID 720504; further: series mostly up to about 57 µM; on the % scale 0 is the no-effect control and ±100 the full control effect; nearly all actives have a fitted effect of over 65% in size
# HP1b binding inh = blocks HP1-beta chromodomain binding to methylated histone tails; 390,000 tested, 0.56% active; AID 540317; Potency, µM (series often up to 114 µM), without a hit: at the highest dose activity change, negative = inhibition, hits mostly inhibitors; AlphaScreen HP1-beta / biotin-H3K9me3 peptide binding; further: nearly all actives have a fitted effect of over 70% in size
# Target sequence (P83916 whole entry, looked up): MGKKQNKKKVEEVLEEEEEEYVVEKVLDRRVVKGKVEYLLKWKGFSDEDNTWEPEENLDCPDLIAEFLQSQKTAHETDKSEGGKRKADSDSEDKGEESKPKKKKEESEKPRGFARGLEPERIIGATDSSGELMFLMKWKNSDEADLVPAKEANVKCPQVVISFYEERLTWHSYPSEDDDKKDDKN
#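 Compound inhibition of the preformed complex between 50 nM HP1-beta and 50 nM biotinylated H3K9me3 peptide was read by AlphaScreen. Buffer was PBS pH 7.4 with 0.01% Tween-20. Incubations ran 30 min at room temperature, with 10 ug/mL donor/acceptor beads.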
# G9a inh = G9a (human) methyltransferase inhibition. Q96KQ7. G9a H3K9 monomethylation, AlphaScreen, 2 h. Potency, µM (top dose mostly 102 µM), for inactives: at the top dose activity, negative = inhibition, actives largely listed as inhibitors. 350,000 tested, 8.8% active. AID 504332; further: on the % scale 0 is the no-effect control and ±100 the full control effect; nearly all actives have a fitted effect of over 75% in size
# Target sequence (Q96KQ7 913-1193 limits assumed): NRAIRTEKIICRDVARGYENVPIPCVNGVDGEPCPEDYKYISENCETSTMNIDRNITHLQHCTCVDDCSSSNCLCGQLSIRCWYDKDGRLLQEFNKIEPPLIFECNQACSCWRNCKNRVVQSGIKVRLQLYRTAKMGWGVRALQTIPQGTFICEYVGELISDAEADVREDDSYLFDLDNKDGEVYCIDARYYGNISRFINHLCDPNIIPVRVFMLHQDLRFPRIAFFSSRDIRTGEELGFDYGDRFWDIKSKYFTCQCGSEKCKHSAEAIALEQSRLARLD
#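 AlphaScreen read-out: biotin-H3K9 peptide (500 nM) methylation by 20 nM enzyme with 20 uM SAM, 2 h at room temperature after 15 min compound preincubation; anti-monomethyl H3K9 antibody plus donor/acceptor beads, 10 min dark.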
# BAZ2B inh = BAZ2B (human) inhibition; AlphaScreen BAZ2B-H3K14Ac peptide displacement; 360,000 tested, 4.4% active; AID 504333; Q9UIF8; Potency, µM (doses to about 114 µM), for the others: top-dose activity change, negative = inhibition, actives largely listed as inhibitors; further: on the % scale 0 is the no-effect control and ±100 the full control effect; nearly all actives have a fitted effect of over 60% in size
#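 Compounds, titrated to a top concentration of 110 uM, were incubated 30 min at room temperature with preformed BAZ2B/acetyl-K14 H3 peptide complex (50 nM each). Proximity signal was measured by AlphaScreen after 20 min with beads.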
# Sfp inh = blocks B. subtilis Sfp PPTase activity; Biochemical Sfp PPTase activity, qHTS; Potency, µM, for the others: largest response in the series, negative = inhibition, actives largely listed as inhibitors; 310,000 tested, 3.5% active;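 further: the enzyme is Sfp with the accession as filed and its product quenches rhodamine fluorescence; 0% = enzyme reaction without inhibitor and -100% = no enzyme wells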
#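 Step 1, compound plus 15 nM Sfp-PPTase, 15 min, room temperature. Step 2, add rhodamine-CoA (5 uM) and BHQ-2-YbbR (12.5 uM). Step 3, read 525/598 nm fluorescence at 0 and 30 min.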
# JMJD2A Tudor inh = inhibitors of human JMJD2A Tudor domain. O75164. AlphaScreen JMJD2A-Tudor / H3K4me3 peptide binding. Potency, µM (titrated, usually from 114 µM), inactives show top-dose activity change, negative = inhibition, usual class: inhibitors. 390,000 tested, 4.4% active. AID 504339; further: on the % scale 0 is the no-effect control and ±100 the full control effect; nearly all actives have a fitted effect of over 50% in size
# TbPYK confirm = Trypanosoma brucei pyruvate kinase inhibition, cherry-pick confirmation; shares compounds with PLK1 PBD inh; recombinant TbPYK, Kinase-Glo ATP luminescence; Potency, µM (series often up to 76.9 µM), for inactives: top-dose activity change, negative = inhibition, hits mostly inhibitors; 890 tested, 67% active; AID 720569; further: on the % scale 0 is the no-effect control and ±100 the full control effect; nearly all actives have a fitted effect of over 70% in size
# TbPYK ADP-Glo = inhibits T. brucei pyruvate kinase in orthogonal ADP-Glo assay; shares compounds with PLK1 PBD inh; recombinant TbPYK, ADP-Glo luminescence, 60 min; Potency, µM (highest dose often 76.9 µM), for the others: at the top dose activity change, negative = inhibition, hits mostly inhibitors; 890 tested, 62% active; AID 720584; further: on the % scale 0 is the no-effect control and ±100 the full control effect; nearly all actives have a fitted effect of over 75% in size
# * = called active by the depositor; ? = inconclusive; . = not tested or not shown; [ ] = dose if it differs, or a comment. The call rests on the fitted dose curve; in most records, active means well fitted curve in the direction sought with a large enough effect; inconclusive means small, poorly fitted or top-dose-only effect, or another doubt; inactive means no such curve, though single readings can be large; an effect the other way counts as inactive or inconclusive. Potency means the concentration at half of the fitted maximal effect.
SMILES,PLK1 PBD inh,HP1b binding inh,G9a inh,BAZ2B inh,Sfp inh,JMJD2A Tudor inh,TbPYK confirm,TbPYK ADP-Glo
CCN(CC)CCN1C(=O)C(=O)/C(=C(/O)c2ccc(S(=O)(=O)N3CCOCC3)cc2)C1c1ccc(Cl)cc1 (stereo unspecified),-3.6%,23.6%,-5.8%,-1.4%,7.1%,15.5%,.,.
COc1cccc(-n2c(COc3ccc(C)cc3)nnc2SCC(N)=O)c1,-7.5%,10.4%,?,?,-2.1%,-15.1%,.,.
CCOc1ccccc1N1CCN(S(=O)(=O)c2cc(C)ccc2OC)CC1,5.0%,17.7%,.,-0.2%,-0.3%,-12.7%,.,.
CCn1c(C(=O)NCc2cccnc2)cc2sc(Cl)cc21,-8.9%,2.9%,-48.5%[12.7 µM],-37.8%,-13.9%,-34.3%,?,?
NS(=O)(=O)c1ccc(CCNC(=O)c2cncc(Br)c2)cc1,2.99µM*,?,15.0%[59 µM],9.0%,20.5%,?,4.2%,-1.9%
COc1ccc(N2CSC3=C(C#N)C(c4ccc(OC)c(OC)c4)CC(=O)N3C2)c(OC)c1 (stereo unspecified),7.52µM*,?,2.51µM*,?,3.16µM*,20µM*,0.794µM*,5.01µM*
COCCn1c(=S)[nH]c2sc3c(c2c1=O)CCCC3,-13.7%,30.8%,7.94µM*,0.2%,-27.3%,-13.6%,10µM*,10µM*
NC(=O)C1CCN(c2nc(-c3cccs3)cs2)CC1,.,6.9%,-6.9%[12.7 µM],?,.,-35.3%,.,.
COc1ccc(C(=O)NC(=S)Nc2ccccc2N2CCOCC2)cc1Br,-23.0%,?,-6.9%[59 µM],?,-0.6%,?,.,.
COc1ccc(-n2c(=O)c3ccccc3n(Cc3cccc(C)c3)c2=O)cc1,.,36.0%,22.1%[59 µM],-1.9%,.,0.7%,.,.
CCN(CC)c1ccc(NC(=O)C2CCN(S(=O)(=O)c3ccc4c(c3)oc(=O)n4C)CC2)c(C)c1,.,12.9%,?,-11.2%,.,-27.8%,.,.
CC1CCc2c(sc(NC(=O)c3cccn3C)c2C(N)=O)C1 (stereo unspecified),-3.7%,9.2%[57 µM],.,.,.,-35.9%,.,.
CC(=O)/C(=N\Nc1ccc(Cl)cc1Cl)Sc1nnc(-c2ccccc2)n1-c1ccccc1,-8.6%,35.4%,?,-2.7%,3.9%,-12.3%,?,14.1µM*
O=C(Nc1c(C(=O)Nc2ccccc2)cnn1-c1ccccc1)c1ccco1,-6.2%,12.1%,8.3%[59 µM],9.3%,-0.5%,-14.4%,.,.
O=C1OC(Nc2ccc3c(c2)OCO3)c2ccccc21 (stereo unspecified),-15.2%,?,?,39.8µM*,56.2µM*,50.1µM*,0.501µM*,12.6µM*
Oc1[nH]c2ccc(Br)cc2c1N=NC(=S)N1CCOCC1,-17.8%,-36.8%,3.55µM*,44.7µM*,-25.1%,17.8µM*,0.316µM*,0.447µM*
CC(C)c1ccc(NC(=O)c2cc(S(=O)(=O)NC3CCCCC3)ccc2F)cc1,.,24.2%,5.3%[59 µM],-1.3%,.,-21.4%,.,.
Cc1ccc(/C=C/C(=O)Nc2cccc3ncccc23)o1,?,-14.3%,?,-3.6%,20µM*,?,?,?
COC(=O)[C@H](C)NC(=O)[C@@H](C)CO,.,.,.,.,22.9%,.,.,.
CCOCCCNC1=C(Cl)C(=O)c2ccccc2C1=O,21.2µM*,17.8µM*,.,39.8µM*,44.7µM*,12.6µM*,?,?
COc1ccc(C2=Nn3c(nnc3-c3ccccc3OC)SC2)c(OC)c1,.,.,.,.,-20.5%,-19.3%,.,.
FC(F)(F)Oc1ccc(Nc2nc(N3CCOCC3)nc(N3CCOCC3)n2)cc1,4.74µM*,32.3%,.,?,-1.0%,17.8µM*,5.4%,-4.3%

# From PubChem
